Source: PubChem BioAssay AID687001 (Broad Institute, 2013)
Results with a measured potency or affinity are listed apart. Activity calls are given as the source filed them.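 Rule for the calls: active = signal-lowering compounds whose fitted half-maximal concentration is at or below twice the top tested dose in every run; inconclusive = runs disagree, flat 30 to 70% inhibition, or poor curve fit; inactive = the rest.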

Target: Protein S100-A4 (Homo sapiens) (UniProt P26447)
Experiment: human S100A4 peptide interaction inhibition curves – biochemical, fluorescence polarization, cherry-picked hits, dose response (AID 687001)
Conditions: FP, S100A4/TAMRA-myosin IIA peptide binding; series mostly up to 11 µM

Protein S100-A4 (Homo sapiens), sequence (P26447 whole entry, looked up): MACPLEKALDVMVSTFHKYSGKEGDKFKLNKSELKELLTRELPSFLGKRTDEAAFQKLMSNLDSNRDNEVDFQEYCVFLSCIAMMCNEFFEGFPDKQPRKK

outcome, inactive:
C[C@@H]1CN([C@H](C)CO)S(=O)(=O)c2ccc(C#C[C@@H](C)O)cc2O[C@@H]1CN(C)C(=O)C1CC1
CC(=O)Nc1ccc(S(=O)(=O)Nc2ccc3c(c2)OCO3)cc1
C[C@@H]1CN([C@@H](C)CO)C(=O)c2cc(C#Cc3ccccc3)cnc2O[C@H]1CN(C)C(=O)c1ccccc1F
CCC(=O)Nc1ccc2c(c1)OC[C@H](C)N(C(=O)CC1CC1)C[C@H](C)[C@H](OC)CN(C)C2=O
O=C(NCCN1CCOCC1)c1ccc(/C=C2\Sc3ccccc3N(Cc3ccccc3F)C2=O)cc1
CC1(C(=O)Nc2ccc3c(c2)OCO3)CCN1C(=O)Cc1cccc2ccccc12 (stereo not given)
N#C[C@@H]1[C@H](c2ccccc2C2=CCCCC2)[C@@H](CO)N1S(=O)(=O)c1cccc(F)c1
O=C1CNC[C@H]2[C@@H](c3ccc(C#CC4CCCC4)cc3)[C@@H](CO)N12
CCC(Sc1nc2ccncc2[nH]1)C(=O)Nc1ccc(C)c(Cl)c1 (stereo not given)
O=C(Cn1cc(COc2ccc3ccc(=O)oc3c2)nn1)c1ccc(O)cc1
Cc1cccn2c(=O)c3cc(C(=O)NC4CCCCCC4)sc3nc12
CCN(C[C@H]1[C@H](c2ccccc2)[C@H](CO)N1C(C)=O)C(=O)c1ccccn1
CC1CCN(C(=O)CSc2n[nH]c(-c3cccs3)n2)CC1
CCN(CC)c1ccc(S(=O)(=O)N2CCOCC2)cc1NC(=O)COC(=O)/C=C/c1ccccc1
O=C(Nc1ccc2c(c1)CN(Cc1ccco1)CC2)C1CCCO1 (stereo not given)
C[C@H](CO)N1C[C@H](C)[C@@H](CN(C)Cc2ccc(Cl)c(Cl)c2)Oc2c(NS(=O)(=O)c3cccs3)cccc2C1=O
COC(=O)Cc1c(C)nc(SCc2ccccc2)[nH]c1=O
COc1ccc(N2CCN(C(=O)[C@H](C)N3C(=O)C4CC=CCC4C3=O)CC2)cc1 (stereo not given in full)
COC(=O)c1cccc(NC(=O)c2ccc3c(c2)C(=O)N(Cc2cccnc2)C3=O)c1
COc1ccc(NC(=O)N(C)C[C@@H]2OCCCC[C@@H](C)Oc3ccc(NS(=O)(=O)c4ccc(Cl)cc4)cc3C(=O)N([C@H](C)CO)C[C@@H]2C)cc1
O=C(NCC[C@H]1CC[C@H](NS(=O)(=O)c2ccccc2)[C@@H](CO)O1)c1cc(Cl)cc(Cl)c1
Cc1ccc(S(=O)(=O)N(C)C[C@H]2OCCCC[C@H](C)Oc3ccc(NS(=O)(=O)c4ccccc4)cc3C(=O)N([C@H](C)CO)C[C@@H]2C)cc1
COc1ccc(C(=O)CC(=O)C(=O)Nc2c(C)cccc2C)cc1
Cc1ccc(S(=O)(=O)N(C)C[C@H]2Oc3ccc(NC(=O)Nc4ccccc4)cc3C(=O)N([C@@H](C)CO)C[C@H]2C)cc1
CN(CC(=O)Nc1ccc(F)cc1)C(=O)CCc1nc2sc3c(c2c(=O)[nH]1)CCCC3
